# From article PMC7862700, “An all-to-all approach to the identification of sequence-specific readers for epigenetic DNA modifications on cytosine”
# Columns and labels:
# Assay in all cases: DAPPL (digital affinity profiling via proximity ligation, sequencing); 10 mM Tris-HCl pH 7.5, 50 mM NaCl, 1 mM DTT, 4% glycerol, room temperature, 30 min; GST-TFs on glutathione beads, 16-mer random dsDNA library, 0.1% formaldehyde crosslink after washing; high values mean tight binding
# Conditions in all cases: protein: recombinant; tags: N-terminal GST; dsDNA, one strand shown
# ELF4 = ELF4 (Homo sapiens, UniProt Q99607 1-663)
# Chain of ELF4 (Q99607 whole entry, the tested form may be a part): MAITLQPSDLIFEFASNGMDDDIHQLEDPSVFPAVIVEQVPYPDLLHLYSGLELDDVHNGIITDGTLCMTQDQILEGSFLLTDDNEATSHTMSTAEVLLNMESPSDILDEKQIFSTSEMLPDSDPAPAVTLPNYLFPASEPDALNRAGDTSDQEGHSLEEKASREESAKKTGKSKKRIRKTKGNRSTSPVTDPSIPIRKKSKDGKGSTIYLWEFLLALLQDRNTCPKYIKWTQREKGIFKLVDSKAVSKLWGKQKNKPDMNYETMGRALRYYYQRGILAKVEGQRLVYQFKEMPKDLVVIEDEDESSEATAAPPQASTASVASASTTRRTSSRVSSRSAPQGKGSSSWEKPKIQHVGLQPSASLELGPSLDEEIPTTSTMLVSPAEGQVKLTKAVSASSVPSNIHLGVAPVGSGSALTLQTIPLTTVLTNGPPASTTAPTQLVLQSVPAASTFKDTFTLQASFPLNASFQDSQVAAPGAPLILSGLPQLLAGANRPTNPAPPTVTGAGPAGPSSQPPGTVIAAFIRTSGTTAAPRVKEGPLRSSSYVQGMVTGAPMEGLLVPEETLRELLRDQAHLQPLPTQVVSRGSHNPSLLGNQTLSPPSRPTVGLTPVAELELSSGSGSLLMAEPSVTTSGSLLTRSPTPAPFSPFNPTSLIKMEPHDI
# Method in brief: (§1)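 Yeast served to express human transcription factors as GST fusions, which were then captured on glutathione beads and labelled with DNA barcodes. Pooled with a tag-only sample, they were incubated with 200 nmole of a 16-mer random double-stranded DNA library for 30 min at room temperature in Tris/NaCl/DTT/glycerol buffer, washed, crosslinked with 0.1% formaldehyde, ligated by proximity, amplified by PCR and sequenced. Dividing each hexamer's read frequency for a factor by its frequency for the tag-only sample gives the binding signal.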
# ELK4 = target: T1, ELK4 (Homo sapiens, UniProt P28324-2 1-405)
# T1 sequence: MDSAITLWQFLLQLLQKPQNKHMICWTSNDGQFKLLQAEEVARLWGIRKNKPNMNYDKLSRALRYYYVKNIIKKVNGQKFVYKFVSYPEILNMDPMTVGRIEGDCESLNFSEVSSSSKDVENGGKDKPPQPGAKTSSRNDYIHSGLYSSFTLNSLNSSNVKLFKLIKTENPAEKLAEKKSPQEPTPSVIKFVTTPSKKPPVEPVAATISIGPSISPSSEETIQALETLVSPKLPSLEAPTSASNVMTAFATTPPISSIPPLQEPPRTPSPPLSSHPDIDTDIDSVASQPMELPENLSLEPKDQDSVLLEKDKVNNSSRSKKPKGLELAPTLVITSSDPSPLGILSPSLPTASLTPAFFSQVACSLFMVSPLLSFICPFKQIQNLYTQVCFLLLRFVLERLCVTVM
# Method in brief: as §1
# ETV2 = target: T2, ETV2 (Homo sapiens, UniProt O00321 1-342)
# T2 sequence: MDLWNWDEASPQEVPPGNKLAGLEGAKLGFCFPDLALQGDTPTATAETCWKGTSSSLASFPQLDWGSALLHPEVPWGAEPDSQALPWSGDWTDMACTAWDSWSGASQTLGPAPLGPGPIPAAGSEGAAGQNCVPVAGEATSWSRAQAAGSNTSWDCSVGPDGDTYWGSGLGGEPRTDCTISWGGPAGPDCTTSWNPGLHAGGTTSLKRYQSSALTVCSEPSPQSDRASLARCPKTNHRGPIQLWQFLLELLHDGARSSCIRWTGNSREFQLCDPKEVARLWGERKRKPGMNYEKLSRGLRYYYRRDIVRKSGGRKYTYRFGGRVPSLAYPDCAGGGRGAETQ
# Method in brief: as §1
# ELF3 = target: T3, ELF3 (Homo sapiens, UniProt P78545 1-371)
# T3 sequence: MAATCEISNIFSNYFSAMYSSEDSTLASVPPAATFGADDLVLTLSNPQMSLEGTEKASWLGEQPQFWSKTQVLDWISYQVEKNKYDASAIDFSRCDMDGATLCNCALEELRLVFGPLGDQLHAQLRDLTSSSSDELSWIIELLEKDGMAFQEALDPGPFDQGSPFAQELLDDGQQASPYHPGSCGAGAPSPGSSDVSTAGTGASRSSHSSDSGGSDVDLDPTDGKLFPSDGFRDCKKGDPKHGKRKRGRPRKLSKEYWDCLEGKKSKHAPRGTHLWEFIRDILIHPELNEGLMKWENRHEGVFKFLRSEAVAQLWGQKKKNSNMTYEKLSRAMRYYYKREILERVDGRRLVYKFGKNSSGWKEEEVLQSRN
# Method in brief: as §1
# ETV1 = ETV1 (Homo sapiens, UniProt P50549 1-477)
# Chain of ETV1 (P50549 whole entry): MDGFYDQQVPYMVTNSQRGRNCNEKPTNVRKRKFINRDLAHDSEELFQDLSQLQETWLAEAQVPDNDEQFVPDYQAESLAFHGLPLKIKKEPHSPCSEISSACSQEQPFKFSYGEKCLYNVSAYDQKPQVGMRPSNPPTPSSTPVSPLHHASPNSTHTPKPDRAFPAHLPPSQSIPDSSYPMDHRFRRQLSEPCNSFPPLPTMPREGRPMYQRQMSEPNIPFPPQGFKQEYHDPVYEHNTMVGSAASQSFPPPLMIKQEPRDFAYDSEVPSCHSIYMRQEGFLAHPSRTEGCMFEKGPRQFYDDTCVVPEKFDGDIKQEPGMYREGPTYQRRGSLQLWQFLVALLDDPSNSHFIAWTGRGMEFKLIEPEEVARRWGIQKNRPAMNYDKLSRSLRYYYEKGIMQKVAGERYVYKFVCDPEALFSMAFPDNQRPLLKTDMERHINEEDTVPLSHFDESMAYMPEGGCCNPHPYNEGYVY
# Method in brief: as §1
# ERF = target: T4, ERF (Homo sapiens, UniProt P50548 1-548)
# T4 sequence: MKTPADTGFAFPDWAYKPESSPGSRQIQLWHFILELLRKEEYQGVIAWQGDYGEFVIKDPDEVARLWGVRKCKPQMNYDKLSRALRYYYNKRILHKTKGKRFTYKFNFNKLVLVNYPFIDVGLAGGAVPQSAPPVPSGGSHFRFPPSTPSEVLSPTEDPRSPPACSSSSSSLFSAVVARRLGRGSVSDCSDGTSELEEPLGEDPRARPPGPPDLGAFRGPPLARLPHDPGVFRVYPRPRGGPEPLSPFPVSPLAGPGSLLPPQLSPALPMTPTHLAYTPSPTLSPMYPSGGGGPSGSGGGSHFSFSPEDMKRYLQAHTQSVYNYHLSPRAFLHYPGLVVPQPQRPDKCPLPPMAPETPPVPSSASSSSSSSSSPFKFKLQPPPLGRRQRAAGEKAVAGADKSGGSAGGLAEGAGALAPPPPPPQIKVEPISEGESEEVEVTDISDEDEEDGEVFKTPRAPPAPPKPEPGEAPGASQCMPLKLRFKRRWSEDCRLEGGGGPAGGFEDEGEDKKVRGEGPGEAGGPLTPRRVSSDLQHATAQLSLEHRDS
# Method in brief: as §1
# ETV3L = target: T5, ETV3L (Homo sapiens, UniProt Q6ZN32 1-361)
# T5 sequence: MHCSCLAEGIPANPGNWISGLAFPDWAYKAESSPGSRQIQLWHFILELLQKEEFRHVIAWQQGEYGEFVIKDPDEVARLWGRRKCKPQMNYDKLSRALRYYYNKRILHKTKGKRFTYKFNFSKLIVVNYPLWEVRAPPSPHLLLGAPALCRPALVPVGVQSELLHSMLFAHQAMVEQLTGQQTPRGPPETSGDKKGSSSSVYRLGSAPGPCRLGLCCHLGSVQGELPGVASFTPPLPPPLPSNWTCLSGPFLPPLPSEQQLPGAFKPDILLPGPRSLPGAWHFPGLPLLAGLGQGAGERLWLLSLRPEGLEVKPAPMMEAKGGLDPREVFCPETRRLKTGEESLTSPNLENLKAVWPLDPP
# Method in brief: as §1
# ETV7 = target: T6, ETV7 (Homo sapiens, UniProt Q9Y603 1-341)
# T6 sequence: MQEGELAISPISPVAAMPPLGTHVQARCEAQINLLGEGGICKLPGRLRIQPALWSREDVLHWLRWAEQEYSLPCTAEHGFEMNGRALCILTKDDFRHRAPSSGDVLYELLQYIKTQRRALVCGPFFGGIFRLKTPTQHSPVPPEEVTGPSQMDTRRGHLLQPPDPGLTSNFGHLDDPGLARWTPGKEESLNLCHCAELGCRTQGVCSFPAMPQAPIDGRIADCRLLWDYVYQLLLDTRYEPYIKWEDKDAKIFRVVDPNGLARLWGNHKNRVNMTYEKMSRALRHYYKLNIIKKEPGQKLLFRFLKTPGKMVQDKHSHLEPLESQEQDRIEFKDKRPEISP
# Method in brief: as §1
# ETV3 = target: T7, ETV3 (Homo sapiens, UniProt P41162-2 1-143)
# T7 sequence: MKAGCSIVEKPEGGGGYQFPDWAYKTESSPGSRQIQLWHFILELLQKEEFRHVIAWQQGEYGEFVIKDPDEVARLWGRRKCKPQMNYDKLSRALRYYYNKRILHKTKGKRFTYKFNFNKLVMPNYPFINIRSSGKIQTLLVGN
# Method in brief: as §1
# ETV6 = ETV6 (Homo sapiens, UniProt P41212 1-452)
# Chain of ETV6 (P41212 whole entry): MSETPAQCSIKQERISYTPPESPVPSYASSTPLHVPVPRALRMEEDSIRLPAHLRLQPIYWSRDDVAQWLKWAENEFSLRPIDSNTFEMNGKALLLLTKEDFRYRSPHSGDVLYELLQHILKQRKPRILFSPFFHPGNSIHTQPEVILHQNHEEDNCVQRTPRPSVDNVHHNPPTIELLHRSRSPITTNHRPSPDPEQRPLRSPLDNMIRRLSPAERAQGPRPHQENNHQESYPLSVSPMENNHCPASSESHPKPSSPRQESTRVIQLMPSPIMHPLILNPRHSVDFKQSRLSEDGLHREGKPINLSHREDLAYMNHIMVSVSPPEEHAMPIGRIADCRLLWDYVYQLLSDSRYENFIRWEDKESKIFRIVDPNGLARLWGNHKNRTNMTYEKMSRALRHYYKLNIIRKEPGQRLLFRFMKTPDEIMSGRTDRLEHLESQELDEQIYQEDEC
# Method in brief: as §1
sequence,measurement,setting,value
ACCCCT,binding signal,ELF4,"1.09 fold enrichment (6-mer frequency, TF over GST control)"
same,binding signal,ELK4,"1.28 fold enrichment (6-mer frequency, TF over GST control)"
same,binding signal,ETV2,"1.17 fold enrichment (6-mer frequency, TF over GST control)"
same,binding signal,ELF3,"1.09 fold enrichment (6-mer frequency, TF over GST control)"
same,binding signal,ETV1,"1.21 fold enrichment (6-mer frequency, TF over GST control)"
same,binding signal,ERF,"1.06 fold enrichment (6-mer frequency, TF over GST control)"
same,binding signal,ETV3L,"1.05 fold enrichment (6-mer frequency, TF over GST control)"
same,binding signal,ETV7,"1 fold enrichment (6-mer frequency, TF over GST control)"
same,binding signal,ETV3,"1.03 fold enrichment (6-mer frequency, TF over GST control)"
same,binding signal,ETV6,"1.16 fold enrichment (6-mer frequency, TF over GST control)"
